This note sets out measurements from PubChem BioAssay AID463215 (Sanford-Burnham Center for Chemical Genomics, 2010).

The campaign covered roughly 4,600 compounds. About 2,900 (63%) were called active. So high a share suggests a set chosen from earlier hits. Only a sample is shown. Unmarked numbers belong to inactive results.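 How the source made its calls: active means inhibition of yeast growth at or above a set limit in either of two replicates at 10 µM; inactive means the rest.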

This assay in a line: TIM10 isogenic control strain growth inhibition – single concentration, luminescence, S. cerevisiae, counter-screen for tim10-1 synthetic lethality project, confirmation (AID 463215).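 Further: isogenic wild-type TIM10 control yeast grown in succinate dextrose medium; this counterscreen used the strain with wild-type TIM10; 0% = yeast with DMSO and 100% = medium wells lacking yeast.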 The conditions noted are these: BacTiter-Glo luminescence, 24 h, at 10 µM, hits give high values. (In general: Counterscreens check selectivity or assay interference.)
One may read the inhibition as the drop in the measured response relative to a control, in per cent. As to `c1ccc(-c2nc(NCc3ccco3)c3ccccc3n2)cc1`, the inhibition was 34% (active).
With `CC(C)(CCl)C(=O)Nc1ccc(Sc2ccc(F)cc2)cc1`, the inhibition was 41% (active).
`Cc1ccccc1-c1nc(C#N)c(NCc2ccco2)o1`: the inhibition was 11.5%.
On to `Cc1nc(-c2ccc(Cl)cc2)sc1C(=O)CBr`, for which the inhibition was 52.6% (active).
Consider `CC(/C=N/NC(=O)c1cc(-c2ccc3ccccc3c2)n[nH]1)=C\c1ccco1`, for which the inhibition is 42.5% (active).
Consider `COc1ccc2c(c1)cc1n2CCN=C1NN`, for which the inhibition was 51.4% (active).
Take `Cc1cccc(N=Nc2c(O)[nH]c3ccc(F)cc23)c1`: the inhibition was 40.8% (active).
On to `O=C(/C=C/c1ccc(Cl)c([N+](=O)[O-])c1)c1cccnc1`, for which the inhibition is 81.2% (active).
With `O=C(NCCc1ccc(F)cc1)c1ccc(S(=O)(=O)N2CCCCC2)cc1`, the inhibition was 53.5% (active).
Take `CSC(=S)N/N=C/c1c[nH]c2ccccc12`: the inhibition is 20.1%.
Under `Oc1ccccc1-c1cc(-c2ccc(Cl)cc2)n[nH]1` stands 55.5% (active); under `N#C/C(=C\c1cccnc1)C(=O)Nc1ccc(SC(F)F)cc1`, 42.2% (active); under `O=C1NC(Nc2nc3ccccc3s2)(C(F)(F)F)C(=O)N1C1CCCCC1` (stereo not given), 52.6% (active).
On to `O=C1Oc2ccccc2C(=O)/C1=C/c1ccccc1O`, for which the inhibition is 57.5% (active).
With `O=C(CN1CCN(S(=O)(=O)c2ccc3ccccc3c2)CC1)NC(=O)NC1CCCCC1`, the inhibition was 23.4%.
Under `Cc1cccc(NC(=O)c2ccc([N+](=O)[O-])o2)c1` stands 81.6% (active); under `COc1ccccc1-c1n[nH]c2c1[C@H](C)CC[C@H]2C(C)C`, 50.2% (active); under `N/C(=N\OC(=O)Nc1ccc(Cl)c(Cl)c1)c1ncc(C(F)(F)F)cc1Cl`, 72.8% (active).
For `Cc1oc2c(c1C(=O)N1CCOCC1)C(=O)c1ccccc1C2=O`, the inhibition was 22.8%.
For the molecule `Cc1ccc(Nc2nc(Cl)c(C=O)s2)cc1`, the inhibition is 10.7%.
Under `Fc1cccc(Cl)c1CSc1ccc(-c2ccco2)nn1` stands 35.9% (active).
Consider `COc1cc(Br)cc(/C=N/c2ncn[nH]2)c1O`, for which the inhibition is 35% (active).
For the molecule `Oc1ccccc1C1=NN(c2ccccc2)C(c2ccccc2)C1` (stereo not given), the inhibition is 70.5% (active).
In the case of `CCOC(=O)CNC(=O)CSc1ncccc1-c1nc2ccccc2[nH]1`, the inhibition was 1.05%.
`Cc1nnnn1/C(=C\c1ccccc1)C(=O)OCC(=O)N1CC2(C)CC1CC(C)(C)C2` (stereo not given): the inhibition was 50.7% (active).
Consider `O=C(Nc1nc(-c2ccco2)c(-c2ccco2)s1)c1ccco1`, for which the inhibition was 39.9% (active).
Take `O=C(Nc1cccc(S(=O)(=O)N2CCCC2)c1)c1cncc(Br)c1`: the inhibition is -2.05%.
For `COc1nc(NC2CCCCC2)nc(N2CCCCCC2)n1`, the inhibition was -15.7%.
Take `COc1ccc(CS(=O)/C(Cl)=C(/Cl)C(=O)Nc2ccc(OC)nc2)cc1` (stereo not given): the inhibition is 78.3% (active).
Turning to `Cn1c(-c2sccc2OCc2cccc(C(F)(F)F)c2)n[nH]c1=S`, the inhibition is 34.8% (active).
As to `COc1ccc(O)c(C(=O)c2cnc3c(c2)c(-c2ccc(F)cc2)c(C#N)c(=O)n3C)c1`, the inhibition was 3.75%.
As to `CCOC(=O)c1ccc(N2C(=O)CC(N3CCC(C(=O)OCC)CC3)C2=O)cc1` (stereo not given), the inhibition is 21.4%.
In the case of `O=C(CSc1cccc[n+]1[O-])c1ccc(-c2ccccc2)cc1`, the inhibition is 44.2% (active).
Take `C=CS(=O)c1sc(Cl)c(N2CCOCC2)c1[N+](=O)[O-]` (stereo not given): the inhibition is 87.5% (active).
Take `S=C(NCCCc1ccccc1)Nc1ccc(Br)cc1`: the inhibition was 31.7%.
With `CC(C)NC(=O)/C(C#N)=C\c1ccc(N(C)C)c(Br)c1`, the inhibition is 46.6% (active).
Regarding `CN1C(=O)/C(=N/OC(=O)c2ccccc2Br)c2ccccc21`, the inhibition was 61.5% (active).
Under `COc1ccc(Cn2c(-c3ccc(Cl)cc3)c[n+]3ccccc23)cc1` stands 34.7% (active).
As to `Cc1ccc(NC(=O)c2cccs2)cc1S(=O)(=O)N(C)C`, the inhibition is -1.3%.
With `N/C(Cc1ccc([N+](=O)[O-])cc1)=N\OC(=O)C1CCCCC1` the figure was 49.2% (active).
Turning to `c1ccc(-c2nnc3n2NC(c2ccc4c(c2)OCO4)S3)cc1` (stereo not given), the inhibition was 59.1% (active).
On to `N#C/C(=C\c1ccccc1C(F)(F)F)C(=O)Nc1ccccc1F`, for which the inhibition is 46.9% (active).
On to `O=C(ON=C1CCN(S(=O)(=O)c2ccccc2)CC1)c1ccc(Cl)cc1`, for which the inhibition was 62.2% (active).
Turning to `CC(=O)Cc1nsc(NC(=O)c2ccc(Cl)cc2Cl)n1`, the inhibition was 17.2%.
As to `Cc1[nH]c(=O)c(C(=O)/C=C/c2ccccc2)c2c1CCCC2`, the inhibition was 38.8% (active).
Take `CC(C)N(Cc1ccccc1)C(=S)Nc1ccc(OC(F)F)cc1`: the inhibition was -14%.
With `CCc1cc(C(N)=O)c(NC(=O)c2ccc(OC)cc2)s1`, the inhibition was 59.7% (active).
Turning to `COc1ccc(-c2oc3ncn(Cc4ccco4)c(=N)c3c2-c2ccc(OC)cc2)cc1`, the inhibition is 38.8% (active).
For `Cc1[nH]c2ccccc2c1C(=O)COC(=O)c1c(-c2ccccc2)noc1C`, the inhibition is 36.8% (active).
For the molecule `CNC(=S)N/N=C/c1cn(Cc2ccc(C)cc2)c2ccccc12`, the inhibition was 53.4% (active).
On to `CN(C)CCN(C(=O)C1=COCCO1)c1nc2ccc(Cl)cc2s1`, for which the inhibition is 69.3% (active).
As to `Cc1onc(NC(=O)c2ccc([N+](=O)[O-])o2)c1Br`, the inhibition was 53.8% (active).
With `COc1ccc(N2C(=O)CC(Sc3n[nH]c(-c4ccc(C)cc4)n3)C2=O)cc1` (stereo not given) the figure was 13.8%; with `COc1ccc(C(=O)Nc2ccc(-n3nncc3C(C)(C)C)cc2)cc1`, 21.1%; with `COc1ccc(C(=O)COC(=O)c2ccc([N+](=O)[O-])s2)cc1OC`, 81.8% (active).
Regarding `CC(C)CC(=O)NC(=S)Nc1ccc(F)cc1F`, the inhibition is 15.1%.
`CC1CCCCC1NC(=O)/C(C#N)=C/C=C/c1ccccc1[N+](=O)[O-]` (stereo not given): the inhibition is 41.3% (active).
Take `Cc1ccc(-c2cn3cc(C)ccc3n2)cc1`: the inhibition was 67% (active).
As for `Oc1c(Cl)cc(Cl)c(Cl)c1Cc1c(O)c(Cl)cc(Cl)c1Cl`, the inhibition was 89.8% (active).
With `COC(=O)c1c(NC(=O)COc2ccc(Cl)cc2Cl)sc2c1CC(C)(C)NC2(C)C`, the inhibition was 45.8% (active).
Take `c1ccc(-c2cn3c(n2)CCc2ccc4cccnc4c2-3)cc1`: the inhibition is 37% (active).
Turning to `O=C(Nc1nnc(SCc2c(Cl)cccc2Cl)s1)C1CCCO1` (stereo not given), the inhibition was 41% (active).
Take `Cc1cc(C)nc(S/C=C/C(=O)c2ccccc2)n1`: the inhibition was 60.8% (active).
Take `O=C(Oc1ccc(F)cc1)N1CCOCC1`: the inhibition was -0.9%.
`O=C(CC(O)(C(F)(F)F)C(F)(F)F)Nc1ccc(Cl)c(Cl)c1`: the inhibition was 92.4% (active).
Under `O=C(NNc1c2ccccc2nc2ccccc12)c1cc2ccccc2cc1O` stands -21.2%; under `O=C1NC(=O)C2C1C(c1ccc([N+](=O)[O-])cc1)=NN2Cc1ccccc1` (stereo not given), 4.5%; under `CC(C)Oc1c(Br)cc(Br)cc1/C=N/NC(N)=S`, 23.6%.
`Cc1[nH]n(C(N)=S)c(=O)c1N=Nc1ccc(Cl)cc1Cl`: the inhibition was 51.7% (active).
As to `Cc1csc(NC(=S)Nc2cccc(Cl)c2)n1`, the inhibition was 9.5%.
On to `COc1ccc(CN(C(=O)CSc2nnc(-c3ccc(OC)c(OC)c3)o2)c2ccc(F)cc2)cc1`, for which the inhibition is 19%.
Turning to `O=C(/C=C/c1cccs1)c1cc(Cl)ccc1OC(=O)N1CCOCC1`, the inhibition is 40.2% (active).
For `CNC(=O)/C(C#N)=C/c1c(F)cccc1Cl`, the inhibition was 40.6% (active).
Consider `CC(C)(C)C(=O)c1cnc(Nc2ccccc2)s1`, for which the inhibition is 21.1%.
As to `CCc1sc(C(=O)N2CCN(CC(=O)Nc3cccc(F)c3)CC2)cc1C`, the inhibition was 60.8% (active).
With `CC1CC(=S)Nc2ccccc2N1Cc1ccccc1` (stereo not given), the inhibition was -14.8%.
Under `Cc1cccc(NC(=S)NCc2ccc3[nH]c4c(c3c2)CCCC4)c1` stands 34.5% (active); under `S=C(NCc1ccc(Cl)cc1)NC12CC3CC(CC(C3)C1)C2`, 23.8%; under `Cc1cc(N=Nc2ccc3ccccc3c2)ccc1O`, 88.4% (active).
Regarding `Fc1ccccc1/C=C1\CCCC2=C1Nc1ncnn1C2c1ccccc1F` (stereo not given), the inhibition is 26.4%.
As for `O=C1c2ccccc2S(=O)(=O)N1CC(O)Cn1c2ccccc2c2ccccc21` (stereo not given), the inhibition was 46.1% (active).
For `O=[N+]([O-])c1ccccc1S(=O)(=O)Nc1cccc2cccnc12`, the inhibition was 19.5%.
Under `COc1ccc(Oc2cn[nH]c2-c2ccc(OC)cc2O)cc1` stands 31% (active).
Take `Fc1ccc(-n2c(Cc3ccccc3)nnc2SCc2nc(-c3ccc(Cl)cc3)no2)cc1`: the inhibition is 37.8% (active).
Regarding `Cc1cc(C)n(-c2nc(SCC(=O)N3CCCC3)c3c4c(sc3n2)CCCC4)n1`, the inhibition is 23.4%.
With `COc1ccc(CNC(=O)/C(C#N)=C/c2cccc(OC)c2OC)cc1`, the inhibition was 80.8% (active).
`COc1ccc(OC)c2sc(NC(=O)C3COc4ccccc4O3)nc12` (stereo not given): the inhibition is 34.8% (active).
Turning to `O=C(COC(=O)c1ccc([N+](=O)[O-])o1)NC12CC3CC(CC(C3)C1)C2`, the inhibition is 44.8% (active).
`Cc1cccc(/C(N)=N/OC(=O)c2ccccc2Cl)c1`: the inhibition is 77.7% (active).
Consider `COc1cccc(NC(=O)CSc2nccn(-c3ccc4c(c3)OCCO4)c2=O)c1`, for which the inhibition is 8.7%.
Consider `CCOc1ccccc1/C=c1\sc2nc(-c3ccco3)nn2c1=O`, for which the inhibition was 48.9% (active).
Consider `Cc1cc(C)c(S(=O)(=O)c2ccccc2)c(OC(=O)c2c(F)cccc2Cl)n1`, for which the inhibition was -5.1%.
Take `Cc1ccc(-c2ccc(/C=C(\C#N)C(N)=S)o2)c([N+](=O)[O-])c1`: the inhibition was 54.1% (active).
Regarding `O=C(NCc1ccco1)c1cc2sccc2n1Cc1ccc(F)cc1`, the inhibition was 23.6%.
In the case of `O=C(Nc1ccc2oc(-c3ccccc3F)nc2c1)c1ccco1`, the inhibition is 62.4% (active).
With `CC(=O)N1C(C)c2ccccc2C(C)(C)CC12CCCCC2` (stereo not given), the inhibition was -16%.
`CCSC1=C(C#N)C(=O)n2c1cc1c2CCCC1`: the inhibition was 56.2% (active).
Regarding `COc1ccc2[nH]cc(/C=C(/C#N)S(=O)(=O)c3ccccc3)c2c1`, the inhibition was 38% (active).
With `NC(=S)N/N=C/c1coc2cc(Cl)ccc2c1=O`, the inhibition was 50.8% (active).
Regarding `O=C(Nc1ccc(Br)cn1)c1ccc([N+](=O)[O-])o1`, the inhibition is 46.5% (active).
